High-throughput results (PubChem)
SW480 rerep = A quantitative high throughput screen for small molecules that induce DNA re-replication in SW480 colon adenocarcinoma cells; SW480 DNA re-replication, Hoechst DNA content imaging, 48 h; AID 624297, 2012; Potency, µM (series often up to 46.1 µM), usual class: activators; 340,000 compounds, 1.8% hits; further: nearly all actives have a fitted effect of over 55% in size
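Image-based read-out: total Hoechst fluorescence of nuclei (405 nm excitation, 500-530 nm emission), with hits raising the fraction of high-intensity nuclei. SW480 colon cells incubated 48 hr with compounds at 37 C.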
ELG1 repair inh = qHTS screen for small molecules that inhibit ELG1-dependent DNA repair in human embryonic kidney (HEK293T) cells expressing luciferase-tagged ELG1. HEK293T ELG1-luciferase reporter, luminescence, 16 h; DNA damage induced by 5-fluorouridine. Potency, µM (top dose mostly 46.1 µM), hits mostly inhibitors. 330,000 compounds, 2.3% hits; further: nearly all actives have a fitted effect of over 55% in size
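Luminescence from the luciferase reporter, measured 30 min after ONE-Glo reagent at room temperature, was the read-out. Beforehand, 2,000 cells per well were exposed for 16 hr at 37 °C to 5-fluorouridine together with compound or vehicle.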
MCF10A rereplic = A quantitative high throughput screen for small molecules that induce DNA re-replication in MCF 10a normal breast cells | MCF 10A DNA re-replication, Hoechst nuclear intensity, 48 h | Potency, µM (highest dose often 46.1 µM), usual class: activators | 350,000 compounds, 2.9% hits; further: nearly all actives have a fitted effect of over 50% in size
A-T KAP1 phos = qHTS Assay for Identifying a Potential Treatment of Ataxia-Telangiectasia; F2112 A-T fibroblasts, KAP-1 phosphorylation AlphaLISA; neocarzinostatin DNA damage 30 min before lysis; Potency, µM (doses to about 57.5 µM), most hits filed as activators; 320,000 compounds, 0.19% hits; AID 485349, 2010; further: nearly all actives have a fitted effect of over 45% in size
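ATM-like activity read as KAP-1 phosphorylation via AlphaLISA donor/acceptor antibody pairs after lysis and 6 hr at 25C. Cells were ATM-null patient fibroblasts (F2112, hTERT), dosed 60 min, then exposed to the DSB inducer NCS for 30 min.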
p53 reactivation = qHTS assay for re-activators of p53 using a Luc reporter; H1299 p53-A138V BP100-luciferase reporter, luminescence, 24 h; Potency, µM (doses to about 92.2 µM), actives largely listed as activators; 320,000 compounds, 0.063% hits; AID 504706, 2011; further: nearly all actives have a fitted effect of over 45% in size
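p53-null H1299 cells stably carrying temperature-sensitive p53-A138V and a BP100-luciferase reporter were pinned with compounds (4-point, 1:5 series) and held 24 hrs at 37 deg C. Luminescence was read 10 min after detection reagent.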
ELG1 genotoxic = qHTS screen for small molecules that induce genotoxicity in human embryonic kidney (HEK293T) cells expressing luciferase-tagged ELG1; HEK293T ELG1-luciferase reporter, luminescence, 16 h; Potency, µM (top dose mostly 46 µM), usual class: activators; 330,000 compounds, 1.3% hits; AID 504466, 2011; further: nearly all actives have a fitted effect of over 60% in size
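Genotoxicity was scored as increased ELG1-luciferase reporter signal, measured by ONE-Glo luminescence (30 min, room temperature). Compound or vehicle exposure of the HEK293T reporter cells lasted 16 hr at 37°C.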
Each line names hits and unclear results; the compound was inactive in the other large screens. Only some compounds are listed: those with a hit (about 7.1% of all), similar ones and a draw of the others. The call rests on the fitted dose curve; in most records, active means well fitted curve in the direction sought with a large enough effect; inconclusive means small, poorly fitted or top-dose-only effect, or another doubt; inactive means no such curve, though single readings can be large; an effect the other way counts as inactive or inconclusive.

COC(=O)CC1COc2ccccc2N1C(=O)c1ccc(OC)cc1 (stereo unspecified)	none
O=C1CC(=O)N(CCNc2ncc(C(F)(F)F)cc2Cl)C(=O)N1	MCF10A rereplic inconclusive
CCOc1ccc(Nc2nc(N)nc(CSC(=S)N3CCN(c4ccccc4)CC3)n2)cc1	ELG1 repair inh 10µM
CCCCOC(=O)Nc1ccc(S(=O)(=O)Nc2nc(C)cc(C)n2)cc1	none
S=c1[nH]cc(-c2ccccc2)n1-c1ccccc1Cl	none
Clc1ccc(-n2cnc3c(Cl)ncnc32)cc1Cl	MCF10A rereplic inconclusive (no result: ELG1 repair inh, A-T KAP1 phos, p53 reactivation, ELG1 genotoxic)
O=C(CSc1ccccc1F)NNC(=O)c1ccncc1	none
O=C(Nc1cccc(Cl)c1)Nc1nnc(-c2ccncc2)s1	SW480 rerep 12µM, ELG1 repair inh inconclusive, MCF10A rereplic 5.8µM
COc1ccc(OC)c(-c2cc(C(=O)N3CCN(c4ncccn4)CC3)c3ccccc3n2)c1	ELG1 repair inh 13µM
CN1CCN(c2nc(-c3ccccc3)nc(-c3ccc(F)cc3)c2C#N)CC1	SW480 rerep inconclusive, ELG1 repair inh inconclusive, MCF10A rereplic inconclusive
COc1ccc(NC(=O)c2cc(-c3ccccc3O)n[nH]2)cc1Cl	ELG1 repair inh inconclusive, MCF10A rereplic inconclusive
COC(=O)Cn1c(=O)c2c(n(Cc3ccccc3)c1=O)N/C(=C/c1ccc(OC)cc1)C2=O	SW480 rerep 21µM, MCF10A rereplic 18µM
COc1ccc(N(CC(=O)Nc2ccc3c(c2)OCO3)S(=O)(=O)c2ccccc2)cc1OC	ELG1 repair inh inconclusive
Cc1cc(N2C(=O)C=CC2=O)c([N+](=O)[O-])cc1C	SW480 rerep 16µM, ELG1 repair inh inconclusive, MCF10A rereplic 18µM
COc1ccc(C(=O)c2cc(OC)c(OC)c(OC)c2)cc1OC	SW480 rerep 3.7µM, MCF10A rereplic 3.7µM (no result: ELG1 repair inh, A-T KAP1 phos, p53 reactivation, ELG1 genotoxic)
COc1ccc(-n2ncc(C(=O)N3CCN(c4ccc(F)cc4)CC3)c2C)cc1	ELG1 repair inh 21µM
O=c1c(Cc2c(F)cccc2Cl)c(O)ccn1Cc1ccc(F)cc1	none
O=C(NC(=S)Nc1ccc(N2CCCCC2)c(Cl)c1)c1ccc2c(c1)OCCO2	SW480 rerep inconclusive, MCF10A rereplic 9.2µM
Nc1ccc2nn(-c3cccc4ccccc34)nc2c1	SW480 rerep 18µM, ELG1 repair inh inconclusive, MCF10A rereplic 9.2µM
CC(=O)c1c(C)[nH]c(C(=O)NCCC2=CCCCC2)c1C	ELG1 repair inh inconclusive, MCF10A rereplic inconclusive, p53 reactivation inconclusive, ELG1 genotoxic 9.2µM (no result: A-T KAP1 phos)
Cc1cccc(C)c1NC(=S)NC(=O)CCc1ccccc1	SW480 rerep 3.26µM, MCF10A rereplic inconclusive
Cc1onc(-c2ccccc2Cl)c1C(=O)N(Cc1nc(-c2ccccc2)no1)C1CCCCC1	SW480 rerep inconclusive, ELG1 repair inh inconclusive, MCF10A rereplic inconclusive (no result: A-T KAP1 phos)
CCC(=O)Nc1c2c(nn1-c1ccc(F)cc1)CS(=O)(=O)C2	none
Cc1nc(C)c(-c2ccc(SCC(=O)Nc3cccc(F)c3)nn2)s1	ELG1 repair inh inconclusive
Cc1c(C(=O)NCc2ccc3c(c2)OCO3)oc2ccc(S(=O)(=O)N3CCCCCC3)cc12	none (no result: ELG1 repair inh, A-T KAP1 phos, p53 reactivation, ELG1 genotoxic)
Cc1ccc(S(=O)(=O)N(C)CC(=O)N2CCN(Cc3ccc4c(c3)OCO4)CC2)cc1	ELG1 repair inh inconclusive
Cc1cc(C)c2c(N)c(C(=O)N/N=C/c3cccnc3)sc2n1	SW480 rerep inconclusive, ELG1 repair inh inconclusive, MCF10A rereplic 16.4µM
CCOc1ccc(C(NC(=O)CC)c2c(O)ccc3ccccc23)cc1 (stereo unspecified)	SW480 rerep 9.2µM, MCF10A rereplic inconclusive
CC(=O)c1nn(-c2ccccc2)cc1C(=O)c1cccc(Br)c1	SW480 rerep inconclusive, MCF10A rereplic 1.64µM
CCC(CC)C(=O)Nc1cccc(-c2ccc3nncn3n2)c1	SW480 rerep inconclusive
CCOC(=O)/C=C/C(=O)Nc1ccc(Oc2ccccc2)cc1	MCF10A rereplic 16.4µM
CCCNC(=O)NS(=O)(=O)c1ccc(Cl)cc1	none
Oc1cc2c(cc1CN1CCN(c3ncccn3)CC1)OCO2	none
COc1cc2cnc(-c3ccccc3)c(-c3ccc(C#N)cc3)c2cc1OC	ELG1 repair inh 23µM
Cc1ccc2nc(NC(=O)c3ccc(Br)o3)sc2c1	ELG1 repair inh inconclusive, ELG1 genotoxic inconclusive (no result: p53 reactivation)
CCCCC(=O)Nc1nn(CCC)c2nc3ccccc3cc12	SW480 rerep inconclusive, ELG1 repair inh inconclusive, MCF10A rereplic inconclusive (no result: A-T KAP1 phos)
O=C(O)CSc1cc(NS(=O)(=O)c2ccc(Cl)cc2)c2ccccc2c1O	SW480 rerep inconclusive, ELG1 repair inh inconclusive, MCF10A rereplic 23.1µM
COc1ccc(CNC(=O)C2CCN(S(=O)(=O)c3ccc4c(c3)CC(C)N4C(C)=O)CC2)cc1 (stereo unspecified)	SW480 rerep inconclusive, ELG1 repair inh inconclusive
CC(NC(=S)NCCc1ccccc1)C(c1cccs1)N1CCN(Cc2ccccc2)CC1 (stereo unspecified)	SW480 rerep 20.6µM, ELG1 repair inh inconclusive, MCF10A rereplic inconclusive
CC(C)Cn1nc(NC(=O)C2CCCO2)c2cc3ccccc3nc21 (stereo unspecified)	A-T KAP1 phos inconclusive
Cc1ccc(NS(=O)(=O)c2ccc3c(c2)CCC(=O)N3)cc1	none
CC(C)Cc1nc(N2CCN(C(=O)c3ccco3)CC2)c(C#N)c2c1CCCC2	MCF10A rereplic 23.1µM
COc1ccc(C2CC(=O)c3cnc(NC(=O)c4ccccc4)nc3C2)c(OC)c1 (stereo unspecified)	SW480 rerep inconclusive, ELG1 repair inh inconclusive, MCF10A rereplic 20.6µM
COc1ccc(C(C[N+](=O)[O-])c2c(-c3ccccc3)cc3ccccn23)cc1OC (stereo unspecified)	SW480 rerep inconclusive, MCF10A rereplic 21µM (no result: ELG1 repair inh, A-T KAP1 phos, p53 reactivation, ELG1 genotoxic)
COc1cccc(/C=N/NC(=O)CNC(=O)c2ccco2)c1O	SW480 rerep inconclusive, ELG1 repair inh 8.2µM
COc1ccc(/C=N/NC(=O)c2nn(C)cc2Br)cc1CSCc1ccco1	none
COc1ccc(CN(C)CC(=O)Nc2cc(OC)c([N+](=O)[O-])cc2C)c(OC)c1	ELG1 repair inh 16µM
O=c1c(-c2ccc(O)cc2)coc2cc(OC3OC(CO)C(O)C(O)C3O)ccc12 (stereo unspecified)	ELG1 repair inh inconclusive, p53 reactivation inconclusive, ELG1 genotoxic 16µM
COc1ccc(N2CCN(C(=O)c3ccc4c(c3)CC(c3ccccc3)OC4=O)CC2)cc1 (stereo unspecified)	none
